High-throughput results (PubChem)
Sm TGR block: qHTS Assay for the Inhibitors of Schistosoma Mansoni Peroxiredoxins. Schistosoma mansoni thioredoxin glutathione reductase (TGR), Q962Y6. purified TGR, DTNB reduction, TNB absorbance 405 nm. Potency, µM (doses to about 114 µM), for the others: at the highest dose activity change, negative = inhibition, most hits filed as inhibitors. actives 3% (n = 360,000); further: nearly all actives have a fitted effect of over 60% in size
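Kinetic colorimetric format: TGR-catalysed, NADPH-driven DTNB reduction monitored via TNB absorbance. Enzyme dispensed at 20 nM; compound exposure 15 min at room temperature before reaction start.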
FMDV inh: High Throughput Screening for Foot and Mouth Disease Virus Antivirals | FMDV antiviral cell-based qHTS | Potency, µM (doses to about 57.9 µM), inactives show at the highest dose activity change, negative = inhibition, actives largely listed as inhibitors | actives 1.2% (n = 410,000) | AID 1159524, 2015; calls by dose curve; tested in HEK293T cells; further: read-out not given here; nearly all actives have a fitted effect of over 45% in size
AmpC detergent: qHTS Inhibitors of AmpC Beta-Lactamase (assay with detergent) | Potency, µM (top dose mostly 114 µM), without a hit: at the highest dose activity change, negative = inhibition, usual class: inhibitors | AID 485294, 2010 | AmpC hydrolysis of nitrocefin, absorbance 480 nm, 0.01% Triton | P00811 | actives 0.041% (n = 370,000);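 further: 0% = no-compound wells and -100% = no-enzyme wells; nearly all actives have a fitted effect of over 25% in size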
Target sequence (P00811 whole entry, looked up): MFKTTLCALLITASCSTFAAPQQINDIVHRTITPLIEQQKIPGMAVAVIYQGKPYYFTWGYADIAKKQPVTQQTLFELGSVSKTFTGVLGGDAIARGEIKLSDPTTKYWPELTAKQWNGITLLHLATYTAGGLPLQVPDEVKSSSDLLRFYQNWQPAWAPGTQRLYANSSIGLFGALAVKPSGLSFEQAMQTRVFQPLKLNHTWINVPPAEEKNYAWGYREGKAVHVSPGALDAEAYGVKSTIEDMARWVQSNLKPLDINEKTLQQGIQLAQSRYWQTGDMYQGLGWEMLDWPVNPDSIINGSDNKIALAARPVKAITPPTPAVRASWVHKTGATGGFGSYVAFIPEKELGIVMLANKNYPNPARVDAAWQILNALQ
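AmpC (5.3 nM in the dispensed reagent) in 20 mM phosphate pH 7.0 with 0.01% (detergent screen) or 0.0001% Triton X-100 was preincubated with compounds for 15 min at room temperature. Nitrocefin was then added from an 800 uM solution, and hydrolysis was followed at 480 nm.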
AMA1 RON2 block: qHTS for Inhibitors of AMA1-RON; Towards Development of Antimalarial Drug Lead: Primary Screen. Potency, µM (top dose mostly 58.2 µM), for inactives: top-dose activity change, negative = inhibition, usual class: inhibitors. Plasmodium falciparum AMA1 (3D7) - RON2 peptide interaction. AlphaScreen AMA1-biotinylated RON2 peptide binding. AID 720542, 2013. actives 0.2% (n = 360,000);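 further: 0% = vehicle wells and -100% = peptide control; nearly all actives have a fitted effect of over 45% in size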
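AMA1 (3D7) with his tag at 25 nM final met compounds first, then biotinylated RON2 peptide at 25 nM; detection used donor plus acceptor beads, 10 µg/mL apiece, read by AlphaScreen after 30 min at room temperature.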
AmpC inh no detg: qHTS Inhibitors of AmpC Beta-Lactamase (assay without detergent); P00811; AmpC nitrocefin hydrolysis, absorbance 480 nm, 0.0001% Triton; Potency, µM (top dose mostly 57.1 µM), inactives show top-dose activity change, negative = inhibition, actives largely listed as inhibitors; actives 0.52% (n = 330,000);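 further: plate controls were no compound for no effect and no enzyme for full effect; nearly all actives have a fitted effect of over 20% in size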
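AmpC (5.3 nM in the dispensed reagent) in 20 mM phosphate pH 7.0 with 0.01% (detergent screen) or 0.0001% Triton X-100 was preincubated with compounds for 15 min at room temperature. Nitrocefin was then added from an 800 uM solution, and hydrolysis was followed at 480 nm.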
* hit, by the source's call; u = inconclusive; x = no result shown. A selection: hits, their analogues and other compounds. The true share with any hit is near 4.1%. Unless noted, the call rests on the fitted dose curve; in most records, active means well fitted curve in the direction sought with a large enough effect; inconclusive means small, poorly fitted or top-dose-only effect, or another doubt; inactive means no such curve, though single readings can be large; an effect the other way counts as inactive or inconclusive. Unless noted, on the % scale 0 is the no-effect control and ±100 the full control effect; potency means the concentration at half of the fitted maximal effect.

SMILES	Sm TGR block	FMDV inh	AmpC detergent	AMA1 RON2 block	AmpC inh no detg
COCc1cc(CN2CCN(C)CC2)c(O)c2ncccc12	14µM*	-9%	-3%	-95%	74%
COc1cccc(N2CCN(C3CC(=O)N(c4cccc(Cl)c4)C3=O)CC2)c1 (centres undefined)	45µM*	-9%	u	6%	57%
CCOc1ccccc1NC(=O)c1cc2c(Cl)nc3ccccc3c2s1	0%	1%	-13%	x	x
CCN(CC)c1cc2c(c3c1ccn3C)C1CCC2C1 (centres undefined)	x	-16%	x	u	x
O=C(CN1C(=O)c2ccccc2C1=O)NCC1Cc2cccc(-c3ncccn3)c2O1 (centres undefined)	x	3%	x	x	x
CCN(CC)S(=O)(=O)c1ccc(-c2ccc(S(=O)(=O)N(CC)CC)cc2)cc1	-11%	u	-1%	9%	-7%
Cc1c(NC(C)c2ccccc2O)c(=O)n(-c2ccccc2)n1C (centres undefined)	40µM*	-9%	2%	-1%	-11%
CCc1c(C)c(C#N)c2nc3ccccc3n2c1N(C)C	-16%	u	-11%	12%	8%
COc1ccccc1CNC(=O)c1cccc(NC(=O)N2CCSc3ncccc32)c1	0%	0%	18%	x	x
O=C(c1ccc(Cl)cc1)C1CCN(Cc2ccccc2)CC1	3%	-24%	-12%	0%	-13%
O=C(Nc1ccc(Cl)cc1)C1CCC(CNS(=O)(=O)c2ccc(Br)s2)CC1 (centres undefined)	9%	-15%	11%	x	x
Cc1ccnn1CC(=O)N1CCOc2c(cc(-c3ncc(C(F)(F)F)cc3Cl)cc2OCC2CCCO2)C1 (centres undefined)	x	6%	x	x	x
Cc1ccc(NC(=O)c2ccc3c(c2)CCN3S(C)(=O)=O)cc1	x	39%	x	-3%	x
CN(Cc1cccnc1)C(=O)CCCc1c[nH]c2ccccc12	32µM*	18%	2%	-28%	101%
CC(=O)c1cccc(NC(=O)c2ccccc2N(Cc2ccccc2)S(C)(=O)=O)c1	0%	-8%	-7%	-2%	5%
Cc1ccc(C(C)C)c(OCC(=O)Nc2ccc(-c3nc4ncccc4o3)cc2C)c1	6%	-16%	22%	x	x
COC(=O)[C@@H]1[C@@H](C(=O)OC)C2(c3ccccc3-c3ccccc32)N(c2ccc(Cl)cc2)N1C#N	2.8µM*	3.5µM*	u	-10%	61%
CCC(C)NC(=O)c1ccc2c(c1)S(=O)(=O)c1ccccc1C2=O (centres undefined)	18µM*	-2%	4%	-2%	-12%
Oc1ccc(C2Nc3cccc4cccc(c34)N2)c(O)c1	50µM*	-25%	-1%	18%	-36%
NS(=O)(=O)c1ccc(NC2=CC(c3ccc([N+](=O)[O-])cc3)N(c3ccc(S(N)(=O)=O)cc3)C2=O)cc1 (centres undefined)	18µM*	-17%	0%	-7%	-43%
CC(C)C(OC(=O)c1cccs1)C(=O)NCc1ccco1 (centres undefined)	35µM*	-3%	-1%	7%	-48%
COc1ccc(-c2csc(=Nc3ccccc3)n2CCO)cc1	0%	25µM*	u	-9%	-1%
CCN(CC)c1ccc(NC(=O)CSc2nc(-c3cccs3)cc(C(F)(F)F)n2)cc1	-1%	-16%	19%	x	x
COc1ccccc1NC(=O)COc1ccc(C(=O)OCC(=O)NC(C)(C)C)cc1OC	4%	22µM*	4%	-12%	64%
Clc1cccc(C2Nc3cccc4cccc(c34)N2)c1Cl	-12%	-23%	u	u	-39%
SMILES	Sm TGR block	FMDV inh	AmpC detergent	AMA1 RON2 block	AmpC inh no detg
O=S(=O)(c1ccc(F)cc1)c1nc(-c2ccccc2F)oc1N1CCCCC1	10µM*	-8%	u	-26%	-26%
CCN(CC)c1cc2c(cc1F)c(=O)c(S(=O)(=O)c1ccc(OC)cc1)cn2CC	-14%	-1%	-4%	x	x
COc1ccc(C)cc1NC(=O)COC(=O)c1ccc([N+](=O)[O-])o1	0%	-10%	0%	6%	-19%
COc1ccc(-c2nc3cnc(N(C)C)nc3n(CCc3ccccc3)c2=O)cc1	x	-5%	x	x	x
COc1ccc(S(=O)(=O)N2CCCC2CNC(=O)C(=O)NCc2ccccc2)cc1 (centres undefined)	3%	-13%	u	9%	32µM*
Cc1ccccc1-c1noc(-c2ccccc2C(=O)NCc2ccco2)n1	13µM*	-13%	4%	-13%	-14%
Cc1ccc(N/N=C/c2ccc(N3CCOCC3)cc2)cc1C	25µM*	22%	-7%	-12%	0%
CCN1C(=O)/C(=C\c2ccc(-c3ccc([N+](=O)[O-])cc3OC)o2)SC1=Nc1cccc(C(=O)O)c1	35µM*	-9%	-4%	-17%	-28%
COc1cccc(-c2nc(SCC(=O)Nc3ccc4c(c3)OCO4)c(-c3ccccc3)[nH]2)c1	0%	-12%	-3%	x	x
CCOc1ccccc1N1C(=O)NC(=O)/C(=C/c2ccc3c4c(cccc24)CC3)C1=O	32µM*	40µM*	-3%	0%	249%
CCOC(=O)C1CCCN(C2CC(=O)N(c3ccc(C)c(C)c3)C2=O)C1 (centres undefined)	45µM*	5%	4%	-2%	32%
CC(=O)Nc1ccc(S(=O)(=O)/N=C2/NC(=O)/C(=C\c3ccco3)S2)cc1	14µM*	13%	2%	0%	-36%
O=C1C(Cl)=C(N2CCC(C(=O)O)CC2)C(=O)c2ccccc21	-2%	35µM*	3%	-14%	-25%
O=C(CCl)c1ccc(Cc2ncc(C(F)(F)F)cc2Cl)s1	8.9µM*	25µM*	u	-5%	-17%
NS(=O)(=O)c1cccc(NC(=S)NC(=O)c2cccc([N+](=O)[O-])c2)c1	16µM*	25%	3%	60%	-25%
CCCCNC1C(CC)C(CCC)C(C#N)(C#N)C1(C#N)C#N (centres undefined)	-11%	32µM*	-6%	4%	u
COc1ccc(OC)c(NC(=O)CSC2=Nc3ccccc3C3=NC(CCC(=O)NCc4ccco4)C(=O)N23)c1 (centres undefined)	-2%	u	5%	x	x
COc1cccc(/C=N/NC(=S)Nc2cccc(S(=O)(=O)N(C)C)c2)c1	9%	u	-1%	69%	-37%
CCOc1cccc(/C=N/NC(=S)Nc2ccccc2[N+](=O)[O-])c1O	-19%	1.8µM*	0%	27%	-25%
COc1ccc2ccc(O)c(CN(C)CC(=O)Nc3ccccc3C(F)(F)F)c2c1	1.8µM*	-23%	1%	62%	-43%
